# Reference: PubChem BioAssay AID1952 (The Scripps Research Institute Molecular Screening Center, 2009)
# The whole screen tested about 2,400 compounds, of which about 1,200 (50%) were called active. No stated cut-off is given here; in the data, active means inhibition above about 24%; inactive means the rest. The set was probably picked from earlier hits. The list is a sample of the results.
# Biological target: Neuropeptides B/W receptor type 1 (Homo sapiens) (UniProt P48145)
# Assay: blockers of human NPBW1 receptor – cell-based, fluorescence, single concentration, confirmation (AID 1952);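 further: stimulated with the GPR7 agonist NPW; 0% = agonist plus vehicle and 100% = vehicle alone without agonist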
# Details: GPR7-expressing cells, calcium fluorescence antagonist mode; at 4.4 µM; stronger effect = higher value
# Neuropeptides B/W receptor type 1 (Homo sapiens), sequence (P48145 whole entry, looked up): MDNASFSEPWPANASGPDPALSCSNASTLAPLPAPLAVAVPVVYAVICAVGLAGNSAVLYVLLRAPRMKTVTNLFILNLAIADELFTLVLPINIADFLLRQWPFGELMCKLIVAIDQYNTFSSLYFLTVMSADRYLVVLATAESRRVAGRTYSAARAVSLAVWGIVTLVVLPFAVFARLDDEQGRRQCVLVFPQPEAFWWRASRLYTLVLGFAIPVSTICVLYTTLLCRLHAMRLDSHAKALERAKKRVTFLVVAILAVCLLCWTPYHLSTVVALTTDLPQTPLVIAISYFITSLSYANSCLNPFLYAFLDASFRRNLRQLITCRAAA
row,Compound,inhibition
1,CCOc1ccc(-c2cc(C)[n+](CCN(CC)CC)c(-c3ccc(OCC)cc3)c2)cc1,41.8% (active)
2,COc1ccc(Br)cc1CNCCc1cccc(Cl)c1,32.7% (active)
3,CCOC(=O)C1(Cc2ccc(Cl)cc2)CCN(C(C)CCn2cccn2)CC1 (stereo not drawn),18.4% (inactive)
